Reference: PubChem BioAssay AID577 (University of Pittsburgh Molecular Library Screening Center, 2007)
In all, about 65,000 compounds went through this assay and about 120 (0.18%) were called active. Rule as the data show it: active = z-score below about -3; inactive = the rest. For the sample, actives were picked, then their nearest neighbours and some compounds at random.

molecular target: Genome polyprotein (West Nile virus) (UniProt P06935); experiment: inhibitors of WNV NS2B-NS3 protease, primary screen, biochemical, fluorogenic substrate (AID 577); details: fluorogenic substrate Ex360/Em465, hits give low values
Sequence (P06935 1371-1501 limits assumed): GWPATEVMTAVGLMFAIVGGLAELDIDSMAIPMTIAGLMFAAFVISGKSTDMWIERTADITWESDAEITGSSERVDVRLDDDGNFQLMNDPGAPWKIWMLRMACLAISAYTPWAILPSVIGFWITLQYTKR
Sequence (P06935 1502-1679 limits assumed): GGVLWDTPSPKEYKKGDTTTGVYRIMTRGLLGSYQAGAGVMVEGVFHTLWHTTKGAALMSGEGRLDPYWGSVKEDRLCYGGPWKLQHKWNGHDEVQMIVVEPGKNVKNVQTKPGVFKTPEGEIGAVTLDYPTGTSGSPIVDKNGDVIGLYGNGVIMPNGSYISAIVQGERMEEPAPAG

Row | Structure (SMILES) | z-score
1 | CCC(C)(NC(=O)c1ccccn1)C(=O)NC1CCCCC1 (stereo not drawn) | 0.53 (inactive)
2 | CSCCC(NC(=O)C1CCC(C)CC1)C(=O)NCc1ccco1 (stereo not drawn) | 0.29 (inactive)
3 | CC1CCN(c2nc3c(c(=O)[nH]c(=O)n3C)n2CCCc2ccccc2)CC1 | -0.61 (inactive)
4 | O=C(Nc1ccon1)c1sc2ccccc2c1Cl | 1.15 (inactive)
5 | O=C(O)Cc1ccc(NC(=O)C2CCCCC2C(=O)O)cc1 (stereo not drawn) | 0.69 (inactive)
6 | O=C(CC1(O)C(=O)N(CN2CCOCC2)c2ccccc21)c1ccccc1 (stereo not drawn) | 2.57 (inactive)
7 | O=C(O)C1CC(=O)N(Cc2cccnc2)C1 (stereo not drawn) | -0.77 (inactive)
8 | O=C(COc1ccc(Cl)cc1)Nc1ccccc1CO | 1.62 (inactive)
9 | CC(C)CNS(=O)(=O)c1ccc(OCC(=O)Nc2ccc3c(c2)OCO3)c(Cl)c1 | 0.53 (inactive)
10 | CC(C)OCCCNC(=O)C1CC(=O)N(C2CCCCCCC2)C1 (stereo not drawn) | -1.25 (inactive)
11 | Cc1ccc(-n2c(Cc3cccs3)nnc2SCC(=O)OC(C)C)cc1 | -0.91 (inactive)
12 | CC(=O)N1CSCC1C(=O)O (stereo not drawn) | -5.15 (active)
13 | Cc1cc(N2C(=O)C(=O)/C(=C(/O)c3ccc(Cl)cc3)C2c2cccc(Br)c2)no1 (stereo not drawn) | 0.05 (inactive)
14 | CCOC(=O)N1CCN(C(=O)CN(C2CCCCC2)S(C)(=O)=O)CC1 | -1.44 (inactive)
15 | CCOC(=O)C1CCN(C(=O)CC2C(=O)N(Cc3ccccc3)C(C)c3nc4ccccc4n32)CC1 (stereo not drawn) | -0.76 (inactive)
16 | O=C(CSC1=Nc2ccccc2C2=NC(c3ccccc3)C(=O)N12)NCC1CCCO1 (stereo not drawn) | -0.94 (inactive)
17 | O=C(NCC1CCCO1)C(C(=O)c1ccccc1)n1cc(Cl)ccc1=O (stereo not drawn) | -0.94 (inactive)
18 | CC(=O)N1C(=O)C2(Nc3ccccc3N2)c2ccccc21 | -0.34 (inactive)
19 | CCOC(=O)Cn1c(CN(Cc2ccccc2)Cc2ccccc2)nc2c1c(=O)[nH]c(=O)n2C | 1.45 (inactive)
20 | Cc1noc(C)c1COC(=O)Cn1c(C)nc2ccccc21 | -1.33 (inactive)
21 | CC1Cc2ccccc2N1C(=O)CSc1nnc(-c2ccc(S(=O)(=O)N3CCCCC3)cc2)o1 (stereo not drawn) | 0.94 (inactive)
22 | Cc1c(C(=O)Nc2ccccc2Cl)oc2ccc(S(=O)(=O)N3CCC4(CC3)OCCO4)cc12 | -1.64 (inactive)
23 | O=C(COc1ncnc2ccccc12)NC(=O)NCc1ccccc1 | 0.88 (inactive)
24 | CCN(CC)C(=O)CSc1nnc(-c2cnccn2)n1-c1ccc(C)cc1 | 0.78 (inactive)
25 | Brc1cnc(N2CCCC2)nc1N1CCCCC1 | -0.6 (inactive)

Row | Structure (SMILES) | z-score
26 | c1ccc(-c2cn3cccnc3n2)cc1 | 1.38 (inactive)
27 | CCOc1ccccc1Oc1cn[nH]c1-c1ccc(OC)cc1O | -0.64 (inactive)
28 | Nc1cc(OC(=O)c2ccccc2Br)nn1S(=O)(=O)c1ccccc1 | -6.2 (active)
29 | CCn1cc(C(=O)NC2CCCCCC2)c(=O)c2cc(S(=O)(=O)N3CCCCC3)ccc21 | -1.17 (inactive)
30 | CCOC(=O)N1CCN(CC(=O)c2ccc3c(c2)CCN3)CC1 | -0.8 (inactive)
31 | COc1ccc(CCN=C2SCC(=O)N2C)cc1OC | -0.84 (inactive)
32 | Cn1cccc1Cc1nnc(SCC(=O)NCCc2ccccc2)n1-c1ccc(F)cc1 | -0.68 (inactive)
33 | COc1ccc(CC(=O)Nc2ccc(-c3nnc(-c4ccc(C)cc4)o3)cc2)cc1 | 0.17 (inactive)
34 | CCCn1c(O)c(CN2CCCC(C)C2)c(C)c(C#N)c1=O (stereo not drawn) | -0.51 (inactive)
35 | COCCCN(C(=O)Cn1ncc2c(=O)oc3ccc(C)cc3c21)C(C)c1ccncc1 (stereo not drawn) | -0.67 (inactive)
36 | O=C(CN1C(=O)COc2ccccc21)Nc1ccc(F)cc1 | 1.4 (inactive)
37 | CCOC(=O)C1CCCN(C(=O)CN(c2ccc(OC)cc2)S(=O)(=O)c2c(C)noc2C)C1 (stereo not drawn) | -0.04 (inactive)
38 | CC(C)CCNC(=O)CN(C(=O)Cn1nnc(-c2ccc(F)cc2)n1)C1CCCC1 | -0.44 (inactive)
39 | COc1ccc(CCNC(=O)CSc2nnc(-c3cccc(F)c3)o2)cc1OC | 0.62 (inactive)
40 | O=C1Nc2ccccc2C12Nc1ccccc1S2 (stereo not drawn) | -0.84 (inactive)
41 | O=C(CC1N=C2c3ccccc3N=C(SCc3ccccc3Cl)N2C1=O)NCc1ccco1 (stereo not drawn) | 1.46 (inactive)
42 | CC(=O)N1CCN(C(=O)c2cccc(S(=O)(=O)Nc3ccc(C)cc3)c2)CC1 | -4.83 (active)
43 | CCN(CC(=O)NC(C)C)C(=O)CCNC(=O)c1ccc(Cl)cc1 | -3.81 (active)
44 | CCCCn1c(CCCNC(=O)CC)nc2ccccc21 | 0.2 (inactive)
45 | CC(C)(C)c1ccc(C(=O)NCCC(=O)NCc2ccco2)cc1 | 0.25 (inactive)
46 | CC(NC(=O)c1ccc(Cl)cc1)C(=O)N1CCCCC1 (stereo not drawn) | -0.48 (inactive)
47 | CCOC(=O)c1sc(NC(=O)C(CC)Sc2nccn2C)nc1C (stereo not drawn) | 0.77 (inactive)
48 | CCCN(CCC)CCNC(=O)c1cc2c(C)nc3ccccc3c2o1 | 0.99 (inactive)
49 | CCOC(=O)N1CCN(C(=O)c2ccc(S(=O)(=O)c3ccc(C)cc3)c(NC(C)=O)c2)CC1 | 0.25 (inactive)
50 | O=S(=O)(NCc1ccccn1)c1ccc(F)cc1 | -0.56 (inactive)

Row | Structure (SMILES) | z-score
51 | O=C(O)C1C2C=CC(C2)C1C(=O)N1CCN(CCO)CC1 (stereo not drawn) | 0.43 (inactive)
52 | O=C(NCc1cccnc1)c1ccc(CS(=O)(=O)c2ccc(Br)cc2)o1 | -0.48 (inactive)
53 | CCn1cc(C(=O)NCc2ccc(OC)cc2OC)c(=O)c2ccc(C)nc21 | 0.31 (inactive)
54 | COC(=O)c1oc2ccc(Br)cc2c1NC(C)=O | 0.25 (inactive)
55 | COc1ccc(CCNS(=O)(=O)c2ccc(F)cc2)cc1OC | -0.37 (inactive)
56 | Cc1ccc(NC(=O)C2CC(c3ccc(F)cc3)=NO2)cc1 (stereo not drawn) | -0.46 (inactive)
57 | Cc1c(C(=O)NCC2CCCO2)sc2nc(-c3ccccc3)cn12 (stereo not drawn) | 0.86 (inactive)
58 | COc1ccc(CC(NC(C)=O)C(=O)NC2CCN(C(=O)Nc3ccc(C#N)cc3)CC2)cc1OC (stereo not drawn) | -0.8 (inactive)
59 | CCOC(=O)C1=C(CNC2CCCCC2)NC(=O)NC1c1cc(C)ccc1C (stereo not drawn) | -0.35 (inactive)
60 | c1ccc(-c2cc(-c3nnc4sc(-c5ccccn5)nn34)[nH]n2)cc1 | -1.41 (inactive)
61 | Cc1oc(CC(C)C)c(CN2CCCC2)c1C(=O)O | 0.09 (inactive)
62 | CCCn1c(=O)c2[nH]c(C3CCCC3)nc2n(CCC)c1=O | 0.05 (inactive)
63 | O=C(CCCN1C(=O)CSc2ncccc21)N1CCN(c2cccc(C(F)(F)F)c2)CC1 | 0.85 (inactive)
64 | O=C(Nc1ccccc1N1CCCCC1)c1ccc2nccnc2c1 | -0.92 (inactive)
65 | Clc1ccc(C=NC23CN4CN(CN(C4)C2)C3)cc1 | 1.48 (inactive)
66 | c1ccc(-c2noc(-c3cccs3)n2)nc1 | -0.18 (inactive)
67 | CCCC(=O)Nc1cccc(-c2cn3ccsc3n2)c1 | -1.1 (inactive)
68 | O=C(Nc1ccc2c(c1)OCO2)C1CC(c2c(F)cccc2Cl)=NO1 (stereo not drawn) | 1.16 (inactive)
69 | CCOC(=O)c1ccc(Nc2cc(C)nc3nc(C)nn23)cc1 | -0.96 (inactive)
70 | COc1ccc(C)c2sc(=NC(=O)c3ccc(C#N)cc3)n(C)c12 | 0.36 (inactive)
71 | COc1ccc(-c2ccc(Nc3ccc(S(=O)(=O)N4CCCC4)cc3)nn2)cc1OC | -0.56 (inactive)
72 | CC(=O)Oc1ccc2c(C)c(CC(C)O)c(=O)oc2c1 (stereo not drawn) | 5.37 (inactive)
73 | CCCOc1ccc2c3c(c(=O)oc2c1OCCC)CCC3 | -0.02 (inactive)
74 | CC(=O)c1ccc(NC(=O)N[C@@H](Cc2ccccc2)C(=O)O)cc1 | 1.38 (inactive)
75 | CN(C)c1nc(N)nc(CSc2nnnn2-c2cccc3ccccc23)n1 | -0.13 (inactive)

Row | Structure (SMILES) | z-score
76 | CCC(C(=O)N1CCOCC1)n1c(C(=O)OC)cc2occc21 (stereo not drawn) | -1.12 (inactive)
77 | O=c1c2c(nc3n1CCCCC3)sc1c(O)cccc12 | -0.99 (inactive)
78 | O=C(Cc1c(F)cccc1Cl)N1CCN(C(=O)c2ccco2)CC1 | 0.71 (inactive)
79 | O=C(Cn1c(-c2ccccn2)nc2ccccc21)NCCN1CCOCC1 | 0.41 (inactive)
80 | C=CCOc1ccc(/C=N/n2cncn2)cc1OC | 1.7 (inactive)
81 | Cc1ccc(C(C(=O)NC2CCCC2)N(Cc2ccco2)C(=O)CCC(=O)Nc2ccccn2)cc1 (stereo not drawn) | 0.98 (inactive)
82 | Cc1ccccc1N1CC(c2nc3ccccc3[nH]2)CC1=O (stereo not drawn) | 1.22 (inactive)
83 | COC(=O)c1ccccc1NC(=O)CSc1ccccn1 | -0.33 (inactive)
84 | Cn1c(=O)[nH]c(=O)c2c1nc(NCCCn1ccnc1)n2Cc1cccc(Br)c1 | -0.12 (inactive)
85 | COC(=O)c1cc(NC2c3ccccc3C(=O)N2c2ccc(Cl)cn2)cc(C(=O)OC)c1 (stereo not drawn) | -0.39 (inactive)
86 | CCOC(=O)C1CCCN(C(=O)Cn2ncc3c(=O)oc4ccc(C)cc4c32)C1 (stereo not drawn) | -0.8 (inactive)
87 | Cc1ccc(NC(=O)C2CCCN(S(=O)(=O)c3c(C)noc3C)C2)c(C)c1 (stereo not drawn) | -1.04 (inactive)
88 | CNC(=O)n1ccc(C(=O)N2CCCCC2)n1 | 1.25 (inactive)
89 | COc1ccc(C(=O)c2oc3ccc(Br)cc3c2NC(C)=O)cc1 | -3 (active)
90 | Cc1ccc2c(c1)NCC(C(=O)NC1CCC(C)CC1)O2 (stereo not drawn) | 0.12 (inactive)
91 | Cc1ccc(S(=O)(=O)n2nc(OC(=O)C(C)(C)C)cc2N)cc1 | 0.18 (inactive)
92 | CCCOc1ccc(Cn2c(O)cc(=O)[nH]c2=O)cc1 | 0.4 (inactive)
93 | O=C(CNC(=O)c1ccc(Cl)cc1Cl)NCC(=O)Nc1ccccc1N1CCOCC1 | -1.5 (inactive)
94 | O=C(NCc1cn2ccsc2n1)Nc1ccc(Cl)cc1 | -0.25 (inactive)
95 | O.O.O.O=S(=O)([O-])OC[C@H]1O[C@@H](O[C@]2(COS(=O)(=O)[O-])O[C@H](OS(=O)(=O)[O-])[C@@H](OS(=O)(=O)[O-])[C@@H]2OS(=O)(=O)[O-])[C@H](OS(=O)(=O)[O-])[C@@H](OS(=O)(=O)[O-])[C@@H]1OS(=O)(=O)[O-].[Al] | -0.72 (inactive)
96 | CN1CCN(C(=O)c2ccc(NS(=O)(=O)c3ccccc3)cc2)CC1 | 0.73 (inactive)
97 | CC(=NCc1ccco1)C1=C(O)c2ccccc2C1=O | 0.81 (inactive)
98 | Cn1c(NC(=O)c2ccco2)c(-c2ccccc2Cl)c(=O)c2ccccc21 | -0.04 (inactive)
